According to the supplement of paper PMC7411054:
Counter-ions that a name gives are not always drawn.

What was measured:
Settings in all cases: treatment time: 24 h
A549-ACTB-RAB5A [1] = assay: lowest phenotypically active concentration; higher = less potent
In short: (§1)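 Fifteen gene-edited A549, HepG2 and WPMY1 reporter lines (BFP segmentation plus GFP and RFP/FusionRed markers) were treated at 0.3, 1, 3 or 9 µM for 24 h, four wells each, then imaged live. Live-cell features per well were normalised to DMSO control wells. Deviation required ≥3 of 4 wells beyond the 95th percentile of DMSO Euclidean distances, and reproducibility required median replicate Pearson correlation above the 95th percentile of non-replicates. Phenotypic activity needed both criteria.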

A549-CANX-COX4 [2] = assay: as above
In short: as §1

A549-GM130-SQSTM1 [3] = assay: as above
In short: as §1

A549-TUBA1B-RELA [4] = assay: as above
In short: as §1

HepG2-TUBA1B-RELA [5] = assay: as above
In short: as §1

A549-ACTB-RAB5A [6] = assay: phenotypically active (imaging signature differs from DMSO and reproducible) at any of 0.3-9 uM (binary (1 = active, 0 = inactive)); higher = active
In short: as §1

A549-CANX-COX4 [7] = assay: as above
In short: as §1

A549-GM130-SQSTM1 [8] = assay: as above
In short: as §1

A549-TP53BP1-CLTA = assay: as above
In short: as §1

A549-TUBA1B-RELA [9] = assay: as above
In short: as §1

HepG2-ACTB-RAB5A = assay: as above
In short: as §1

HepG2-CANX-COX4 = assay: as above
In short: as §1

HepG2-GM130-SQSTM1 = assay: as above
In short: as §1

HepG2-TP53BP1-CLTA = assay: as above
In short: as §1

HepG2-TUBA1B-RELA [10] = assay: as above
In short: as §1

WPMY1-ACTB-RAB5A = assay: as above
In short: as §1

WPMY1-CANX-COX4 = assay: as above
In short: as §1

WPMY1-GM130-SQSTM1 = assay: as above
In short: as §1

WPMY1-TP53BP1-CLTA = assay: as above
In short: as §1

WPMY1-TUBA1B-RELA = assay: as above
In short: as §1

Row | Structure (SMILES) | lowest phenotypically active concentration (A549-ACTB-RAB5A [1]) | lowest phenotypically active concentration (A549-CANX-COX4 [2]) | lowest phenotypically active concentration (A549-GM130-SQSTM1 [3]) | lowest phenotypically active concentration (A549-TUBA1B-RELA [4]) | lowest phenotypically active concentration (HepG2-TUBA1B-RELA [5]) | phenotypically active (A549-ACTB-RAB5A [6]) | phenotypically active (A549-CANX-COX4 [7]) | phenotypically active (A549-GM130-SQSTM1 [8]) | phenotypically active (A549-TP53BP1-CLTA) | phenotypically active (A549-TUBA1B-RELA [9]) | phenotypically active (HepG2-ACTB-RAB5A) | phenotypically active (HepG2-CANX-COX4) | phenotypically active (HepG2-GM130-SQSTM1) | phenotypically active (HepG2-TP53BP1-CLTA) | phenotypically active (HepG2-TUBA1B-RELA [10]) | phenotypically active (WPMY1-ACTB-RAB5A) | phenotypically active (WPMY1-CANX-COX4) | phenotypically active (WPMY1-GM130-SQSTM1) | phenotypically active (WPMY1-TP53BP1-CLTA) | phenotypically active (WPMY1-TUBA1B-RELA)
1 | O=C(CCCCSc1nc(-c2ccc(-c3ccccc3)cc2)cc(=O)[nH]1)NO | ≤ 0.3 µM | 1 µM | ≤ 0.3 µM | ≤ 0.3 µM | ≤ 0.3 µM | 1 (active) | 1 (active) | 1 (active) | 1 (active) | 1 (active) | 1 (active) | 1 (active) | 1 (active) | 1 (active) | 1 (active) | 1 (active) | 1 (active) | 1 (active) | 1 (active) | 1 (active)
2 | Nc1ccc(-c2cccc3c(=O)cc(N4CCOCC4)oc23)cc1 | 3 µM | 9 µM | 9 µM | 9 µM | 9 µM | 1 (active) | 1 (active) | 1 (active) | 1 (active) | 1 (active) | 1 (active) | 1 (active) | 1 (active) | 1 (active) | 1 (active) | 1 (active) | 1 (active) | 1 (active) | 1 (active) | 1 (active)
3 | NCC(=O)Nc1ccc(-n2nc(C(F)(F)F)cc2-c2ccc3c(ccc4ccccc43)c2)cc1 | 1 µM | 1 µM | 1 µM | 1 µM | 1 µM | 1 (active) | 1 (active) | 1 (active) | 1 (active) | 1 (active) | 1 (active) | 1 (active) | 1 (active) | 1 (active) | 1 (active) | 1 (active) | 1 (active) | 1 (active) | 1 (active) | 1 (active)
4 | O=C1NC(=O)[C@@H](c2cn3c4c(cccc24)CCC3)[C@@H]1c1c[nH]c2ccccc12 [tivantinib] | 1 µM | 1 µM | 1 µM | 3 µM | 1 µM | 1 (active) | 1 (active) | 1 (active) | 1 (active) | 1 (active) | 1 (active) | 1 (active) | 1 (active) | 1 (active) | 1 (active) | 1 (active) | 1 (active) | 1 (active) | 1 (active) | 1 (active)
5 | COc1cc(/C=C/C(=O)N2CCC=CC2=O)cc(OC)c1OC [Piperlongumine] | 3 µM | 9 µM | 3 µM | 9 µM | 3 µM | 1 (active) | 1 (active) | 1 (active) | 1 (active) | 1 (active) | 1 (active) | 1 (active) | 1 (active) | 1 (active) | 1 (active) | 1 (active) | 1 (active) | 1 (active) | 1 (active) | 1 (active)
6 | COc1cc(Br)c(Nc2nc(-c3c(C)nc4ncccn34)cs2)c(Br)c1 | 1 µM | 1 µM | 1 µM | 1 µM | 1 µM | 1 (active) | 1 (active) | 1 (active) | 1 (active) | 1 (active) | 1 (active) | 1 (active) | 1 (active) | 1 (active) | 1 (active) | 1 (active) | 1 (active) | 1 (active) | 1 (active) | 1 (active)
7 | CCNC(=O)c1noc(-c2cc(C(C)C)c(O)cc2O)c1-c1ccc(CN2CCOCC2)cc1 | ≤ 0.3 µM | ≤ 0.3 µM | ≤ 0.3 µM | ≤ 0.3 µM | ≤ 0.3 µM | 1 (active) | 1 (active) | 1 (active) | 1 (active) | 1 (active) | 1 (active) | 1 (active) | 1 (active) | 1 (active) | 1 (active) | 1 (active) | 1 (active) | 1 (active) | 1 (active) | 1 (active)
8 | Cc1ccc(NC(=O)CCCCCC(=O)Nc2ccccc2N)cc1 | 1 µM | 3 µM | 1 µM | 3 µM | 9 µM | 1 (active) | 1 (active) | 1 (active) | 1 (active) | 1 (active) | 1 (active) | 1 (active) | 1 (active) | 1 (active) | 1 (active) | 1 (active) | 1 (active) | 1 (active) | 1 (active) | 1 (active)
9 | O=C(OC12CC3CC(CC(C3)C1)C2)c1ccc(NCc2cc(O)ccc2O)cc1 [Adaphostin] | 1 µM | 9 µM | 9 µM | 3 µM | 3 µM | 1 (active) | 1 (active) | 1 (active) | 1 (active) | 1 (active) | 1 (active) | 1 (active) | 1 (active) | 1 (active) | 1 (active) | 1 (active) | 1 (active) | 1 (active) | 1 (active) | 1 (active)
10 | CS(=O)(=O)c1cccc(CNc2nc(Nc3ccc4c(c3)CCC(=O)N4)ncc2C(F)(F)F)c1 | 3 µM | 3 µM | 3 µM | 3 µM | 1 µM | 1 (active) | 1 (active) | 1 (active) | 1 (active) | 1 (active) | 1 (active) | 1 (active) | 1 (active) | 1 (active) | 1 (active) | 1 (active) | 1 (active) | 1 (active) | 1 (active) | 1 (active)
11 | CN(C)CCCNc1c2c(=O)n(C)c(=O)nc-2n(C)c2ccccc12 | 9 µM | 9 µM | 9 µM | 9 µM | 9 µM | 1 (active) | 1 (active) | 1 (active) | 1 (active) | 1 (active) | 1 (active) | 1 (active) | 1 (active) | 1 (active) | 1 (active) | 1 (active) | 1 (active) | 1 (active) | 1 (active) | 1 (active)
12 | O=C(NCCCNc1nc(Nc2cccc(NC(=O)N3CCCC3)c2)ncc1I)c1cccs1 | 1 µM | 3 µM | 3 µM | 3 µM | ≤ 0.3 µM | 1 (active) | 1 (active) | 1 (active) | 1 (active) | 1 (active) | 1 (active) | 1 (active) | 1 (active) | 1 (active) | 1 (active) | 1 (active) | 1 (active) | 1 (active) | 1 (active) | 1 (active)
13 | Oc1ccc(-c2nc(-c3ccc(F)cc3)c(-c3ccncc3)[nH]2)cc1 | 3 µM | 3 µM | 9 µM | 3 µM | 3 µM | 1 (active) | 1 (active) | 1 (active) | 1 (active) | 1 (active) | 1 (active) | 1 (active) | 1 (active) | 1 (active) | 1 (active) | 1 (active) | 1 (active) | 1 (active) | 1 (active) | 1 (active)
14 | C[C@@H](CN1CCC(n2c(=O)[nH]c3cc(Cl)ccc32)CC1)NC(=O)c1ccc2ccccc2c1 | 3 µM | 9 µM | 3 µM | 3 µM | 3 µM | 1 (active) | 1 (active) | 1 (active) | 1 (active) | 1 (active) | 1 (active) | 1 (active) | 1 (active) | 1 (active) | 1 (active) | 1 (active) | 1 (active) | 1 (active) | 1 (active) | 1 (active)
15 | CCOC(=O)CCNc1cc(N2CCc3ccccc3CC2)nc(-c2ccccn2)n1 | 3 µM | 9 µM | 9 µM | 3 µM | 3 µM | 1 (active) | 1 (active) | 1 (active) | 1 (active) | 1 (active) | 1 (active) | 1 (active) | 1 (active) | 1 (active) | 1 (active) | 1 (active) | 1 (active) | 1 (active) | 1 (active) | 1 (active)
16 | O=C(CCCc1ccc(-c2ccccc2F)cc1)Nc1ccc(O)cc1 | 1 µM | 1 µM | 1 µM | 1 µM | 3 µM | 1 (active) | 1 (active) | 1 (active) | 1 (active) | 1 (active) | 1 (active) | 1 (active) | 1 (active) | 1 (active) | 1 (active) | 1 (active) | 1 (active) | 1 (active) | 1 (active) | 1 (active)
17 | COc1cc(C(=O)N2CCC(N3CCN(C)CC3)CC2)ccc1Nc1ncc2c(n1)N(C)c1ccccc1C(=O)N2C | 3 µM | 3 µM | 3 µM | 3 µM | 1 µM | 1 (active) | 1 (active) | 1 (active) | 1 (active) | 1 (active) | 1 (active) | 1 (active) | 1 (active) | 1 (active) | 1 (active) | 1 (active) | 1 (active) | 1 (active) | 1 (active) | 1 (active)
18 | CC(C)c1cc(-c2n[nH]c(=O)n2-c2ccc3c(ccn3C)c2)c(O)cc1O [ganetespib] | ≤ 0.3 µM | ≤ 0.3 µM | ≤ 0.3 µM | ≤ 0.3 µM | ≤ 0.3 µM | 1 (active) | 1 (active) | 1 (active) | 1 (active) | 1 (active) | 1 (active) | 1 (active) | 1 (active) | 1 (active) | 1 (active) | 1 (active) | 1 (active) | 1 (active) | 1 (active) | 1 (active)
19 | Cc1ncc(-c2ccnc(Nc3ccc(S(C)(=O)=O)cc3)n2)n1C(C)C | ≤ 0.3 µM | ≤ 0.3 µM | ≤ 0.3 µM | ≤ 0.3 µM | ≤ 0.3 µM | 1 (active) | 1 (active) | 1 (active) | 1 (active) | 1 (active) | 1 (active) | 1 (active) | 1 (active) | 1 (active) | 1 (active) | 1 (active) | 1 (active) | 1 (active) | 1 (active) | 1 (active)
20 | O=C(CCCCCCC(=O)Nc1cccnc1)NO [Pyroxamide] | 3 µM | 3 µM | 3 µM | 9 µM | 3 µM | 1 (active) | 1 (active) | 1 (active) | 1 (active) | 1 (active) | 1 (active) | 1 (active) | 1 (active) | 1 (active) | 1 (active) | 1 (active) | 1 (active) | 1 (active) | 1 (active) | 1 (active)
21 | CN1CCC(=C2c3ccccc3CC(=O)c3sccc32)CC1 [ketotifen] | 9 µM | 9 µM | 9 µM | 9 µM | 3 µM | 1 (active) | 1 (active) | 1 (active) | 1 (active) | 1 (active) | 1 (active) | 1 (active) | 1 (active) | 1 (active) | 1 (active) | 1 (active) | 1 (active) | 1 (active) | 1 (active) | 1 (active)
22 | O=C(Nc1cccc(Cl)c1)Nc1ncc(CCNc2ncnc3ccsc23)s1 [SNS 314 mesylate] | ≤ 0.3 µM | ≤ 0.3 µM | ≤ 0.3 µM | ≤ 0.3 µM | ≤ 0.3 µM | 1 (active) | 1 (active) | 1 (active) | 1 (active) | 1 (active) | 1 (active) | 1 (active) | 1 (active) | 1 (active) | 1 (active) | 1 (active) | 1 (active) | 1 (active) | 1 (active) | 1 (active)
